Common to all, as to details: concentration: 10 µM; 24 h
The test system of test [1] is HCC1569. Put plainly: cell number relative to DMSO (% of DMSO); higher = more cells (less growth inhibition / toxicity). The method in brief:
(§1)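 Cells were seeded at 800 per well in 384-well plates with RPMI containing 10% FBS; both HCC1569 and TDF lines were used. Compounds were added at 10 µM for 24 h at 37 °C, in triplicate, before fixation in 3.7% formaldehyde and staining with a rabbit anti-H1.0 antibody, an AlexaFluor 647 secondary and DAPI. H1.0 nuclear intensity or cell number is reported as percent of the plate control using the median of replicates, and HCC1569 values were smoothed for positional effects.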

Test [2] has as its system TDF. The test is described as above. The method in brief:
as §1

For test [3], the system named is TDF. The test is described as follows: H1.0 immunofluorescence intensity relative to DMSO (% of DMSO); higher = stronger H1.0 induction, active = 120 or more. The method, boiled down: as §1
The subject of test [4] is HCC1569. Put plainly: H1.0 immunofluorescence intensity relative to DMSO (% of DMSO); higher = stronger H1.0 induction, active = 140 or more. The method, boiled down: as §1
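For H1.0 immunofluorescence intensity relative to DMSO in this document: TDF is a line of transformed human dermal fibroblasts of mesenchymal origin.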
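For cell number relative to DMSO in this document: TDF denotes transformed human dermal fibroblasts of mesenchymal origin.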

On to `CCN(CC)C(=S)SSC(=S)N(CC)CC` [Tetraethylthiuram disulfide], for which the cell number is 97.2 in test [1] and 54 in test [2]. The H1.0 immunofluorescence intensity was 120 (inactive) in test [3] and 102 (inactive) in test [4].
In the same order, the values of `CN(C)CCCN1c2ccccc2Sc2ccccc21.Cl` [Promazine hydrochloride] are 103, 107, 118 (inactive) and 110 (inactive).
`Cc1c(CC(C)(C)C(=O)O)n(Cc2ccc(Cl)cc2)c2ccc(F)cc12`: the cell number in test [1] worked out at 107; in test [2], 86.5. In addition, the H1.0 immunofluorescence intensity in test [3] was 105 (inactive); in test [4], 99.6 (inactive).
`CN(C)CCC=C1c2ccccc2Sc2ccc(Cl)cc21.Cl` [Chlorprothixene hydrochloride]: the cell number in test [1] was determined as 90.2; in test [2] it was 106. Also, the H1.0 immunofluorescence intensity in test [3] was 116 (inactive); in test [4], 127 (inactive).
Take `Cl.Cl.O=S(=O)(c1cccc2cnccc12)N1CCCNCC1`: the cell number in test [1] was determined as 107; in test [2], 95. The H1.0 immunofluorescence intensity in test [3] was 99.5 (inactive); in test [4], 94.3 (inactive).
As to `OCCn1cc(-c2cnc3nnn(Cc4ccc5ncccc5c4)c3n2)cn1`, the values for the cell number in test [1] and in test [2] were 99.6 and 98.7, respectively. For the same compound, the H1.0 immunofluorescence intensity is 99 (inactive) in test [3] and 99.8 (inactive) in test [4].
Take `CC(F)(F)CN1CCOc2c(nn(-c3ccccc3Cl)c2-c2ccc(Cl)cc2)C1=O`: the results for the cell number in test [1] and in test [2] were 104 and 101, respectively. The values for the H1.0 immunofluorescence intensity in test [3] and in test [4] were 93.5 (inactive) and 88.3 (inactive), respectively.
For `CCCCCCCCCCCCCCCCCCOP(=O)([O-])OC1CC[N+](C)(C)CC1` [1,1-dimethylpiperidinium-4-yl octadecyl phosphate], the cell number in test [1] is 103; in test [2], 96.6. Further, the results for the H1.0 immunofluorescence intensity in test [3] and in test [4] were 98.2 (inactive) and 103 (inactive), respectively.
On to `OB1OCc2cc(F)ccc21` [5-fluoro-2,1-benzoxaborol-1(3H)-ol], for which the cell number in test [1] and in test [2] was 104 in each case. For the same compound, the H1.0 immunofluorescence intensity is 95.6 (inactive) in test [3] and 98.5 (inactive) in test [4].

For the origin of these results see the supplement of paper PMC7156485.
